Measurements: PubChem BioAssay (NCATS)
Inconclusive results are not listed. Where a call stands in place of a potency, no number is given. Calls of active or inactive are those of the source. The call rests on the fitted dose curve; in most records, active means well fitted cell-killing curve with a large enough effect; inconclusive means small, poorly fitted or top-dose-only effect; inactive means flat fitted curve, though single readings scatter.

Test: qHTS assay to identify small molecule inhibitors of chordoma cells - UCH-2 (AID 1259356)
Details: UCH-2 chordoma viability, CellTiter-Glo ATP luminescence, 48 h; series mostly up to 46.1 µM
Description: NIH Chemical Genomics Center [NCGC]
Chordoma is a rare and slow growing tumor that can occur anywhere along the spine, from the base of the skull to the tailbone. Current treatment options for chordoma is surgery and radiation therapy for those who are not candidates for surgery. But chordomas tend to return in the same location or surrounding areas of the original tumor after surgery and/or radiation. Chemotherapy can slow down the progression of the tumor. As chordoma is slow growing, the general cytotoxic agents that kill fast growing cells are ineffective, and some patients have been reported to respond to molecularly targeted drugs.
NCATS Pharmaceutical Collection (NPC) containing approximately 3000 clinically approved and investigational drugs were used to screen at 15 concentrations in a chordoma cell lines, UCH-2, to identify small molecule compounds that can inhibit chordoma cell growth.
NCGC Assay Protocol Summary:
Human chordoma cell line UCH-2 was dispensed at 800 per well in 4uL of culture medium into white solid bottom 1536-well plates (Corning Life Sciences, Corning, NY) using a Multidrop Combi (Thermo Scientific, Waltham, MA) dispenser. The assay plates were incubated at 37 C and 5% CO2 for an overnight, and then 23nL of compounds dissolved in DMSO and positive control were transferred using a Pintool station (Wako, San Diego, CA). Compound treatment was followed by the addition of 1uL of the combination compounds (1uM Auranofin, 500nM each of Camptothecin, Doxorubicin, Rubitecan, and Topotecan) and assay medium to each well of the assay plates using Flying Reagent Dispenser (FRD, Aurora Discovery, San Diego, CA). The assay plates were incubated at 37 C and 5% CO2 for 48hr. Then 5uL of CellTiter-Glo reagent (Promega Corporation, Madison, WI) was added to each well of the assay plates using FRD. After 30min incubation at room temperature, the luminescence signal was quantified using a ViewLux plate reader (PerkinElmer, Shelton, CT).
With `NCCCC(O)(P(=O)(O)O)P(=O)(O)O` the Potency was “inactive”.
With `CCOc1cc(N)c(Cl)cc1C(=O)NCC1CN(Cc2ccc(F)cc2)CCO1` (stereo not given) the Potency was “inactive”.
In the case of `Cc1onc(-c2ccccc2Cl)c1C(=O)N[C@@H]1C(=O)N2[C@@H]1SC(C)(C)[C@@H]2C(=O)O`, the Potency was “inactive”.
For `C#CCN[C@@H]1CCc2ccccc21`, the Potency was “inactive”.
With `NS(=O)(=O)c1cc2c(cc1Cl)NC(C(Cl)Cl)NS2(=O)=O` (stereo not given) the Potency was “inactive”.
With `CCCN[C@H]1CCc2nc(N)sc2C1` the Potency was “inactive”.
For `CC(C)(Sc1cc(C(C)(C)C)c(O)c(C(C)(C)C)c1)Sc1cc(C(C)(C)C)c(O)c(C(C)(C)C)c1`, the Potency was “inactive”.
With `OC(Cn1cncn1)(Cn1cncn1)c1ccc(F)cc1F` the Potency was “inactive”.
With `Cc1ccnc2c1NC(=O)c1cccnc1N2C1CC1` the Potency was “inactive”.
With `CN(Cc1cc(Br)cc(Br)c1N)C1CCCCC1` the Potency was “inactive”.
For `C[C@@H]1C[C@H]2[C@@H]3CCC4=CC(=O)C=C[C@]4(C)[C@@]3(Cl)[C@@H](O)C[C@]2(C)[C@@]1(OC(=O)c1ccco1)C(=O)CCl`, the Potency was “inactive”.
For `CCc1cc(C(N)=S)ccn1`, the Potency was “inactive”.
In the case of `COc1ncnc(NS(=O)(=O)c2ccc(N)cc2)c1OC`, the Potency was “inactive”.
In the case of `CC[C@H](NC(C)C)[C@H](O)c1ccc(O)c2[nH]c(=O)ccc12`, the Potency was “inactive”.
With `CNS(=O)(=O)Cc1ccc2[nH]cc(CCN(C)C)c2c1` the Potency was “inactive”.
With `CNNCc1ccc(C(=O)NC(C)C)cc1` the Potency was “inactive”.
With `CN1CCN(c2c(F)cc3c(=O)c(C(=O)O)cn4c3c2OCN4C)CC1` the Potency was “inactive”.
In the case of `CCC(C)(C)c1ccc(CC(C)CN2C[C@@H](C)O[C@@H](C)C2)cc1` (stereo not given in full), the Potency was “inactive”.
In the case of `CC[C@H](C)C(=O)O[C@H]1C[C@@H](C)C=C2C=C[C@H](C)[C@H](CC[C@@H]3C[C@@H](O)CC(=O)O3)[C@H]21`, the Potency was “inactive”.
For `COc1ccc2cc3[n+](cc2c1OC)CCc1cc2c(cc1-3)OCO2`, the Potency was “inactive”.
For `CCn1cc(C(=O)O)c(=O)c2cc(F)c(N3CCNCC3)nc21`, the Potency was “inactive”.
For `CC(=O)Oc1ccccc1C(=O)Nc1ncc([N+](=O)[O-])s1`, the Potency was “inactive”.
In the case of `Cc1nnc(NS(=O)(=O)c2ccc(N)cc2)s1`, the Potency was “inactive”.
In the case of `O=c1oc2c(O)c(O)cc3c(=O)oc4c(O)c(O)cc1c4c23`, the Potency was “inactive”.
In the case of `N[C@@H](Cc1ccc(O)c(O)c1)C(=O)O`, the Potency was “inactive”.
In the case of `COc1cc(NCc2ccc3nc(N)nc(N)c3c2C)cc(OC)c1OC`, the Potency was “inactive”.
With `CCN(CC)CC#CCOC(=O)C(O)(c1ccccc1)C1CCCCC1` (stereo not given) the Potency was “inactive”.
For `Nc1nc(F)nc2c1ncn2[C@@H]1O[C@H](CO)[C@@H](O)[C@@H]1O`, the Potency was “inactive”.
For `Cc1noc(NS(=O)(=O)c2ccc(N)cc2)c1C`, the Potency was “inactive”.
With `COc1cc([C@@H]2c3cc4c(cc3[C@H](O)[C@H]3COC(=O)[C@H]23)OCO4)cc(OC)c1OC` the Potency was “inactive”.
With `CC(C)(C)NC(=O)[C@H]1CC[C@H]2[C@@H]3CC[C@H]4NC(=O)C=C[C@]4(C)[C@H]3CC[C@]12C` the Potency was “inactive”.
With `COc1nc(N)nc2c1ncn2[C@@H]1O[C@H](CO)[C@@H](O)[C@@H]1O` the Potency was “inactive”.
For `Cc1oc(=O)oc1CN1CCN(c2cc3c(cc2F)c(=O)c(C(=O)O)c2n3C(C)S2)CC1` (stereo not given), the Potency was “inactive”.
For `C[C@@H](CN1CC(=O)NC(=O)C1)N1CC(=O)NC(=O)C1`, the Potency was “inactive”.
For `CC1=CC(=O)c2ccccc2C1=O`, the Potency was “inactive”.
With `COc1cc(NS(=O)(=O)c2ccc(N)cc2)nc(OC)n1` the Potency was “inactive”.
With `COC(c1ccccc1)(c1ccccc1)[C@H](Oc1nc(C)cc(C)n1)C(=O)O` the Potency was “inactive”.
For `CCCc1cc(C(N)=S)ccn1`, the Potency was “inactive”.
For `Cc1ncc([N+](=O)[O-])n1CCO`, the Potency was “inactive”.
For `COc1cnc(NS(=O)(=O)c2ccc(N)cc2)nc1`, the Potency was “inactive”.
